These results are taken from PubChem BioAssay (EPA / NIEHS).

Holding throughout (settings): mRNA level, 48 h; actives raise or lower the signal
Read-out in assay [1]: Fatty acid synthase (Homo sapiens) (UniProt P49327)
The assay is described as follows: LTEA_HepaRG_FASN: Life Technologies and Expression Analysis (LTEA) Assay for Fatty Acid Synthase (FASN) using HepaRG (AID 2283448).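 As to AC50: differentiated human HepaRG liver cells in serum-free induction medium.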 The essentials: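 Cells were plated, cultured 48 h, switched to serum-free induction medium, then dosed in duplicate (max 100 uM, half-log dilutions, 0.5% DMSO) for 48 h. RNA was then isolated and FASN quantified by qRT-PCR.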

Read-out in assay [2]: Cyclin Dependent Kinase Inhibitor 1A (CDKN1A), CDKN1A (gene 1026)
The assay is described as follows: LTEA_HepaRG_CDKN1A: Life Technologies and Expression Analysis (LTEA) Assay for Cyclin Dependent Kinase Inhibitor 1A (CDKN1A) using HepaRG (AID 2283450). In a few lines:
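Expression quantified by Fluidigm qRT-PCR with ACTB, GAPDH and POLR2A normalization, fitted bidirectionally against 0.5% DMSO. Cells: HepaRG, plated 48 h then treated 48 h in serum-free induction medium, top concentration 100 uM with half-log dilutions.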

Read-out in assay [3]: Cyclin D1 (CCND1), CCND1 (gene 595)
As to the kind of experiment: LTEA_HepaRG_CCND1: Life Technologies and Expression Analysis (LTEA) Assay for Cyclin D1 (CCND1) using HepaRG (AID 2283451).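 As to AC50: differentiated human HepaRG liver cells in serum-free induction medium; TaqMan qRT-PCR transcript level normalised to ACTB GAPDH and POLR2A housekeeping genes.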 In a few lines:
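Expression of CCND1 was quantified by qRT-PCR on Fluidigm arrays using ACTB, GAPDH and POLR2A as reference genes. HepaRG cultures, plated 48 h beforehand, were dosed for 48 h at up to 100 uM (half-log, 8 points) in 0.5% DMSO.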

Read-out in assay [4]: catalase (CAT), CAT (gene 847)
As to the kind of experiment: LTEA_HepaRG_CAT: Life Technologies and Expression Analysis (LTEA) Assay for catalase (CAT) using HepaRG (AID 2283452). The essentials:
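HepaRG cells in serum-free induction medium, 0.5% DMSO vehicle, exposed 48 h in duplicate over 8 half-log concentrations from 100 uM. CAT mRNA measured by qRT-PCR, normalized to ACTB, GAPDH, POLR2A; bidirectional fit versus DMSO.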

Read-out in assay [5]: flavin-containing dimethylaniline monooxygenases 3 (FMO3), FMO3 (gene 2328)
As to the kind of experiment: LTEA_HepaRG_FMO3: Life Technologies and Expression Analysis (LTEA) Assay for flavin-containing dimethylaniline monooxygenases 3 (FMO3) using HepaRG (AID 2283453).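 As to AC50: differentiated human HepaRG liver cells in serum-free induction medium.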 In a few lines: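 FMO3 transcript quantified by TaqMan qRT-PCR against three housekeeping genes after 48 h chemical exposure of HepaRG cells. Eight-point half-log series, top 100 uM, 0.5% DMSO vehicle; phenobarbital 1mM induction control; up- or down-regulation fitted.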

Read-out in assay [6]: Cytochrome P450 (CYP1A1), CYP1A1 (gene 1543)
The assay is described as follows: LTEA_HepaRG_CYP1A1: Life Technologies and Expression Analysis (LTEA) Assay for Cytochrome P450 (CYP1A1) using HepaRG (AID 2283454). The essentials:
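CYP1A1 transcript levels measured by Fluidigm qRT-PCR against three housekeeping genes, 48 h after chemical dosing of human HepaRG cells (highest concentration 100 uM, half-log steps, 0.5% DMSO vehicle). Gain or loss of signal fitted relative to DMSO.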

Read-out in assay [7]: CFLAR gene, CFLAR (gene 8837)
The assay is described as follows: LTEA_HepaRG_CFLAR: Life Technologies and Expression Analysis (LTEA) Assay for CFLAR gene using HepaRG (AID 2283455). In a few lines:
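qRT-PCR read-out (Fluidigm/TaqMan) of CFLAR mRNA, normalized to three housekeeping genes, in differentiated human HepaRG cells after 48 h chemical exposure; 8-point half-log series from 100 uM in 0.5% DMSO; bidirectional curve fitting versus DMSO.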

Read-out in assay [8]: Forkhead box O1 (FOXO1), FOXO1 (gene 2308)
The assay is described as follows: LTEA_HepaRG_FOXO1: Life Technologies and Expression Analysis (LTEA) Assay for Forkhead box O1 (FOXO1) using HepaRG (AID 2283456). In a few lines:
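HepaRG, 48 h exposure, 8-pt half-log series from 100 uM in 0.5% DMSO, duplicates; Fluidigm qRT-PCR mRNA, housekeeping-normalised; bidirectional fit vs DMSO baseline.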

Read-out in assay [9]: growth arrest and DNA damage 45 (GADD45A), GADD45A (gene 1647)
As to the kind of experiment: LTEA_HepaRG_GADD45A: Life Technologies and Expression Analysis (LTEA) Assay for growth arrest and DNA damage 45 (GADD45A) using HepaRG (AID 2283458). In a few lines:
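Transcript induction or loss, quantified by TaqMan qRT-PCR against three housekeeping genes, is the read-out. HepaRG cells received chemicals for 48 h across eight half-log concentrations from 100 uM in 0.5% DMSO; gain and loss fitted relative to DMSO.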

Read-out in assay [10]: Forkhead box O3 (FOXO3), FOXO3 (gene 2309)
As to the kind of experiment: LTEA_HepaRG_FOXO3: Life Technologies and Expression Analysis (LTEA) Assay for Forkhead box O3 (FOXO3) using HepaRG (AID 2283459). In a few lines: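 qRT-PCR readout of FOXO3 transcript, normalized to three housekeeping genes (ACTB, GAPDH, POLR2A); gain or loss fitted against 0.5% DMSO vehicle. HepaRG cells, 48 h chemical exposure, 8-point half-log series, top 100 uM.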

Read-out in assay [11]: ABC Transporter (ABCB1), ABCB1 (gene 5243)
The assay is described as follows: LTEA_HepaRG_ABCB1: Life Technologies and Expression Analysis (LTEA) Assay for ABC Transporter (ABCB1) using HepaRG (AID 2283460). In a few lines: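 HepaRG, 48 h exposure, 8-pt half-log series from 100 uM, 0.5% DMSO vehicle, duplicates. Readout: ABCB1 transcript by Fluidigm TaqMan qRT-PCR, housekeeping-normalized; bidirectional curve fit vs DMSO baseline.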

Read-out in assay [12]: growth arrest and DNA damage 45 (GADD45B), GADD45B (gene 4616)
As to the kind of experiment: LTEA_HepaRG_GADD45B: Life Technologies and Expression Analysis (LTEA) Assay for growth arrest and DNA damage 45 (GADD45B) using HepaRG (AID 2283461). The essentials: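 Transcript level quantified by Fluidigm TaqMan qRT-PCR with three housekeeping genes for normalization, analyzed for up- or down-regulation against 0.5% DMSO. HepaRG cultures dosed 48 h at eight half-log concentrations up to 100 uM, duplicates.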

Read-out in assay [13]: ABC Transporter (ABCC3), ABCC3 (gene 8714)
The assay is described as follows: LTEA_HepaRG_ABCC3: Life Technologies and Expression Analysis (LTEA) Assay for ABC Transporter (ABCC3) using HepaRG (AID 2283462). The essentials:
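Transcript level by TaqMan qRT-PCR, normalised to three housekeeping genes, fitted in both directions relative to vehicle. Chemicals tested in duplicate at eight half-log concentrations up to 100 uM for 48 h on HepaRG cells (0.5% DMSO).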

Read-out in assay [14]: ABC Transporter (ABCB11), ABCB11 (gene 8647)
As to the kind of experiment: LTEA_HepaRG_ABCB11: Life Technologies and Expression Analysis (LTEA) Assay for ABC Transporter (ABCB11) using HepaRG (AID 2283463). In a few lines:
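HepaRG, 48 h exposure, 8-pt half-log CRC top 100 uM, 0.5% DMSO vehicle, duplicates. Readout: TaqMan qRT-PCR of ABCB11 mRNA, housekeeping-normalized (ACTB/GAPDH/POLR2A). Bidirectional fit vs DMSO baseline.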

Read-out in assay [15]: Broad substrate specificity ATP-binding cassette transporter ABCG2 (Homo sapiens) (UniProt Q9UNQ0)
As to the kind of experiment: LTEA_HepaRG_ABCG2: Life Technologies and Expression Analysis (LTEA) Assay for ABC Transporter (ABCG2) using HepaRG (AID 2283465). The essentials: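 HepaRG, 48 h exposure, 8-pt half-log series from 100 uM, 0.5% DMSO vehicle, duplicates. Readout: ABCG2 transcript by qRT-PCR (Fluidigm array), housekeeping-normalized; bidirectional curve fit relative to DMSO baseline.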

Read-out in assay [16]: Cyclin D2 (CCND2), CCND2 (gene 894)
As to the kind of experiment: LTEA_HepaRG_CCND2: Life Technologies and Expression Analysis (LTEA) Assay for Cyclin D2 (CCND2) using HepaRG (AID 2283449).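 Also: CCND2 transcript measured by TaqMan qRT-PCR and normalised to three housekeeping genes.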 The essentials: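 HepaRG, 48 h dosing, 8-pt half-log curve from 100 uM, 0.5% DMSO; duplicate wells. Readout: CCND2 transcript by microfluidic qRT-PCR, housekeeping-normalised; bidirectional fit vs DMSO baseline.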

Read-out in assay [17]: ABC Transporter (ABCC2), ABCC2 (gene 1244)
The assay is described as follows: LTEA_HepaRG_ABCC2: Life Technologies and Expression Analysis (LTEA) Assay for ABC Transporter (ABCC2) using HepaRG (AID 2283464). In a few lines: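 Endpoint is ABCC2 transcript level from qRT-PCR, normalized to three housekeeping genes and fitted bidirectionally relative to DMSO. Human HepaRG cells received test chemical for 48 h at up to 100 uM (8 points, half-log steps, 0.5% DMSO), duplicate wells.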

The term AC50 denotes the concentration giving half of the maximal activity seen.

Activity calls are given as the source filed them. The calls were made as follows: active = hit-call score of the fitted dose curve at least 0.9, where 1 is the maximum; inactive = score below 0.9.

Chain of Fatty acid synthase (Homo sapiens) (P49327 whole entry, looked up): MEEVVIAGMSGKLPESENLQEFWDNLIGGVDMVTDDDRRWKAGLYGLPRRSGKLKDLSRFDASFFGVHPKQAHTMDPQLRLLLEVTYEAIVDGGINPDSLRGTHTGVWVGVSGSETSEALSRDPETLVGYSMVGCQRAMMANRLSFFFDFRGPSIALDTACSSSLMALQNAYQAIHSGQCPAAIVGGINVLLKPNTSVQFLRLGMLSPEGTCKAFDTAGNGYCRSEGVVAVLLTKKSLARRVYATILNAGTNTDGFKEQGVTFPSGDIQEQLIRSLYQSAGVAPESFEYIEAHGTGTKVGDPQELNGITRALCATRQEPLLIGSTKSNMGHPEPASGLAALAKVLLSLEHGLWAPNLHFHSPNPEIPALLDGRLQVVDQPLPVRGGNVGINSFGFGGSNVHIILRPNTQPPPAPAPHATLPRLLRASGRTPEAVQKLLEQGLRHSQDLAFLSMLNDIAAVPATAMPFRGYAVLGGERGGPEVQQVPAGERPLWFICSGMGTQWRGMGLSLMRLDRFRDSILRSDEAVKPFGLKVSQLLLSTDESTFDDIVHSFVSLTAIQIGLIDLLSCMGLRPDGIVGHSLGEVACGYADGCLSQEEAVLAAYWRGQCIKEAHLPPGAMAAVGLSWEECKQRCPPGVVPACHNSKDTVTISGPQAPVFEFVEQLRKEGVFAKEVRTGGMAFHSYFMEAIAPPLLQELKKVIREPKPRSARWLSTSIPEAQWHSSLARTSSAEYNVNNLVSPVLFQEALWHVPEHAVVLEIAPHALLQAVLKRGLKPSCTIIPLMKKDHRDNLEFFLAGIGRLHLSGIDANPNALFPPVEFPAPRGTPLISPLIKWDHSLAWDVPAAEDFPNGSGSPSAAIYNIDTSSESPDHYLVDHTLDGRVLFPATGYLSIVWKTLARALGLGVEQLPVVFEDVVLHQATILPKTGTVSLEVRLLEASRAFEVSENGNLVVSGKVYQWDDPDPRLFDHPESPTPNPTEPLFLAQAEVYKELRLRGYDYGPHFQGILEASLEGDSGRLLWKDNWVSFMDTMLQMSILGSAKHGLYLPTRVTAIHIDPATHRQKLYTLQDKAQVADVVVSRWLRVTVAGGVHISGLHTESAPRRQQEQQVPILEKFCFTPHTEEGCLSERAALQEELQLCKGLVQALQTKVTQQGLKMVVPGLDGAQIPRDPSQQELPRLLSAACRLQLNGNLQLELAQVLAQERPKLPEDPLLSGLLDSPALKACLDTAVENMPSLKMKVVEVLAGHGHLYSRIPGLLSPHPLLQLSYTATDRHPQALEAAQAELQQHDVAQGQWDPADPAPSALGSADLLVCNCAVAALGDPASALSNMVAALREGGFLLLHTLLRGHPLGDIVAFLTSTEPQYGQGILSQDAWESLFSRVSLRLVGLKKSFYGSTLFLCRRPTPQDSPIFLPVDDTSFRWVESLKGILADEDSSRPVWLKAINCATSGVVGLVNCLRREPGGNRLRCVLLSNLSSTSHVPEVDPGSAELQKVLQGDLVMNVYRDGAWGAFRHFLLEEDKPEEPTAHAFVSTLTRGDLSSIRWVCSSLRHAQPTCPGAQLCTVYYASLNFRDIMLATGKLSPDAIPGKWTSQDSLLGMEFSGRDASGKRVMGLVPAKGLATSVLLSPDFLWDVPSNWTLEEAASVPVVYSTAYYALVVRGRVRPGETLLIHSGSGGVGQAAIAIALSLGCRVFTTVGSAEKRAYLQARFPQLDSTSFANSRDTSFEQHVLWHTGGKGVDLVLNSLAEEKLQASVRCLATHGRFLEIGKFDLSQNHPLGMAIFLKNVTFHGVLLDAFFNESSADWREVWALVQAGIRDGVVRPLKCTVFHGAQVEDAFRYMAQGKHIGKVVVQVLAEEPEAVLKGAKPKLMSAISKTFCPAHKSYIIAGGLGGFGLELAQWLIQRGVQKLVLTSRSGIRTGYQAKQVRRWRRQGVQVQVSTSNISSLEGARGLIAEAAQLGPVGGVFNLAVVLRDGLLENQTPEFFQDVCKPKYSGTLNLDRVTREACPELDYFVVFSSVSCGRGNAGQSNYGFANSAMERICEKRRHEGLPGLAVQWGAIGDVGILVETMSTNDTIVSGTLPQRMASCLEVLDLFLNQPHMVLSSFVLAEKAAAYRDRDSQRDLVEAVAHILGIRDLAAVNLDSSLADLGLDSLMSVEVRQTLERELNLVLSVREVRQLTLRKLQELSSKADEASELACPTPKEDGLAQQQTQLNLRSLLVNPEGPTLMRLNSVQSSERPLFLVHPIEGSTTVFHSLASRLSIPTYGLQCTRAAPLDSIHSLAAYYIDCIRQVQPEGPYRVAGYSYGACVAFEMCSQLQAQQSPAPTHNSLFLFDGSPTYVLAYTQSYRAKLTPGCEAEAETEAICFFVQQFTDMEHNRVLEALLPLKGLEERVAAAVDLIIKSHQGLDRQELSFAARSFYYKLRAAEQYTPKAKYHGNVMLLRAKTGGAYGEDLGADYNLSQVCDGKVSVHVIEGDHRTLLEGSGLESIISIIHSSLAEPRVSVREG
Chain of Broad substrate specificity ATP-binding cassette transporter ABCG2 (Homo sapiens) (Q9UNQ0 whole entry, looked up): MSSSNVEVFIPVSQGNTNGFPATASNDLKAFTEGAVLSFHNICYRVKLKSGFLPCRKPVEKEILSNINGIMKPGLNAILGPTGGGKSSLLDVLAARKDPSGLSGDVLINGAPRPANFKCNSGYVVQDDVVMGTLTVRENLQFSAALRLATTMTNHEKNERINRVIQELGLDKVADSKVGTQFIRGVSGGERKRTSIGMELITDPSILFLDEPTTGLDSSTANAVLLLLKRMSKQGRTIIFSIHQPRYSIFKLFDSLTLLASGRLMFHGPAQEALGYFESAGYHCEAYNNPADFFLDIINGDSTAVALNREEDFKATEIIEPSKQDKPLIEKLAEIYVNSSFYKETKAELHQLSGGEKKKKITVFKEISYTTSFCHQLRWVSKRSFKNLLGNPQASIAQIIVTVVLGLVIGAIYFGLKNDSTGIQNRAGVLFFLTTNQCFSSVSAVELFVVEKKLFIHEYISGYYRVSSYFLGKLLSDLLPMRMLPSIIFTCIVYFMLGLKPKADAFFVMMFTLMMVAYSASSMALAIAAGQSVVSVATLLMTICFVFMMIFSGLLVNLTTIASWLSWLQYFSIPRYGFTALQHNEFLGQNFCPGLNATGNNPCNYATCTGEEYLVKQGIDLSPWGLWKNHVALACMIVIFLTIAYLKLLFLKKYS

Consider `CC(C)=CCCC(C)CCO` (configuration not stated), for which the result in assay [1], in assay [2], in [3], in [4], in [5] and in assay [7] was inactive. For the same compound, the call in assay [8], in assay [9], in [10], in assay [11], in [12] and in [13] was inactive. Moreover, the result in [14] and in assay [15] was inactive. Besides, the AC50 in assay [6] is 62.2 µM (active).
In the case of `Cc1ccc(C)c(O)c1`, the compound was called inactive in [1], in [16], in [2], in assay [3], in assay [4] and in [5]. Besides, the call in assay [7], in assay [8], in assay [9], in assay [10], in assay [11] and in assay [12] was inactive. The compound was called inactive in [13], in assay [14], in assay [17] and in assay [15]. Also, the AC50 in [6] was 51.2 µM (active).
For the compound `CCc1cc(SCc2sc(-c3ccc(C(F)(F)F)cc3)nc2CN2CCN(c3ccc(OC)cc3)CC2)ccc1OCC(=O)O`, the AC50 in assay [1] was 71.3 µM (active); in assay [2] it was 85.4 µM (active); in [3], 93.4 µM (active); in assay [4], 93.7 µM (active); in assay [5], 5.55 µM (active); in [6], 7.69 µM (active). In addition, the AC50 is 92.4 µM (active) in [8]; 8.67 µM (active) in assay [9]; 93.5 µM (active) in assay [10]; 25 µM (active) in [11]; 92.7 µM (active) in [12]; 90.3 µM (active) in [13]. Further, the AC50 in assay [14] is 8.6 µM (active); in assay [17], 93.3 µM (active); in [15] it was 7.49 µM (active).
`CC1(C)C(=O)N(Br)C(=O)N1Br`: the result in assay [1], in assay [16], in assay [2], in assay [3], in [4] and in assay [5] was inactive. Moreover, the result in assay [7], in assay [8], in assay [9], in assay [10], in assay [11] and in assay [12] was inactive. Besides, the compound was called inactive in assay [13], in assay [14], in assay [17] and in assay [15]. For the same compound, the AC50 in [6] was 36.8 µM (active).
With `NC(=O)NO`, the result in [1], in [16], in assay [2], in assay [3], in [4] and in assay [5] was inactive. Further, the call in assay [7], in assay [8], in assay [9], in [10], in [11] and in [12] was inactive. The result in assay [13], in assay [14] and in assay [15] was inactive.
For the compound `O=C(O)c1cccc(Oc2ccccc2)c1`, the outcome in assay [1], in assay [16], in [2], in assay [3], in [4] and in assay [5] was inactive. Also, the compound was classed as inactive in assay [7], in assay [8], in assay [9], in assay [10], in assay [11] and in [12]. Besides, the compound was classed as inactive in assay [13], in assay [14], in assay [17] and in [15]. In addition, the AC50 in assay [6] was 37.9 µM (active).
As to `CCCCCCc1ccc(O)cc1O`, the compound was called inactive in [1], in [16], in [2], in [3], in [4] and in [5]. The call in assay [7], in [8], in [9], in assay [10], in [11] and in [12] was inactive. Also, the compound was called inactive in assay [13], in [14] and in [15]. Further, the AC50 in [6] was 77.7 µM (active).
